Data reported in ChEMBL document CHEMBL3988442, “University of Dundee, Small-Polar-MMV Screening Library” (2021).
About 1,200 (3.2%) of roughly 38,000 compounds showed an effect of 50% or more. The median lay at about -58%. For the sample, strong results were picked, then their nearest neighbours and some compounds at random.

Test system: Plasmodium falciparum
Assay: Calibr Malaria Delayed Death Assay SOP
Assay type: functional, organism-based
Set-up: scale not given: in the data most compounds retested in dose-response had high values
Conditions: concentration 4.99e-06 (unit not given; other assays of the set use mol/L)

Row | Compound | Percent Effect [%]
1 | COCCN1CCC2(CC1)CC(NCc1cncn1C)c1ccccc12.O=C(O)C(F)(F)F.O=C(O)C(F)(F)F (configuration not stated) | -24.3
2 | CCN1CC2(CC1=O)CN(C(=O)c1ccco1)CCN(C(=O)C(C)C)C2 (configuration not stated) | -62.73
3 | O=C(O)C(F)(F)F.O=C(O)C(F)(F)F.c1coc(CN2CCCn3c(CN4CCOCC4)nnc3C2)c1 | -56.94
4 | Cc1nonc1C1CCCN1Cc1ccc(C(=O)Nc2nccs2)cc1 (configuration not stated) | -15.94
5 | C[C@]1(O)CN(Cc2ncc[nH]2)CC[C@@H]1Oc1cccc(F)c1 | -12.82
6 | COc1c(C)cnc(CSc2nnc(NC3CC3)s2)c1C | -80.23
7 | Cc1oncc1C(=O)NCC1(O)CCc2ccccc2C1 (configuration not stated) | -85.49
8 | O=c1c2ccccc2nc2n1C(CSc1ccc(Cl)cc1Cl)CN2 (configuration not stated) | -150.5
9 | CSCc1cc(C(=O)NC2(C#N)CC2)ccc1F | -114.4
10 | CCCC1SCCN1C(=O)c1ccc(-n2ncc(C#N)c2N)cc1 (configuration not stated) | -3.634
11 | O=C(O)C1CCN(C(=O)Cn2ccc3c(Cl)cccc32)CC1 | -74.89
12 | COc1ccccc1C1(CNCc2cccc(C#N)c2)CCOCC1 | 66.05
13 | CCS(=O)(=O)N1CCC2(CCN(C(=O)c3cccs3)CC2)CC1 | -4.516
14 | CN1CCO[C@@H]2CN(S(=O)(=O)c3ccc(F)cc3)CC[C@@H]2C1.O=C(O)C(F)(F)F | 61.54
15 | CCOc1cccc(C(C)NC(=O)N2CCC(C(N)=O)CC2)c1 (configuration not stated) | -34.65
16 | COC(=O)N1CCC(NC(=O)N2CCCC2c2ccsc2)CC1 (configuration not stated) | -44.77
17 | COc1ccc(CNC(=O)c2ccc(Cl)cc2F)cc1C(=O)O | -124.3
18 | COc1ccc(CNCC2CCN(c3ccccc3OC)C2)cc1O (configuration not stated) | 21.41
19 | CCOC(=O)CSc1nnc(C(N)CC(C)C)o1.Cl (configuration not stated) | -109.2
20 | COCC1COCCC12CCN(Cc1cccs1)CC2.O=C(O)C(F)(F)F (configuration not stated) | -9.919
21 | Cc1cc(C(=O)N2CCC3(C2)CN(c2ccsc2)C(=O)CN3C)[nH]n1.O=C(O)C(F)(F)F (configuration not stated) | -16.33
22 | OC(CNC1CCOCC1)c1cccc(OCc2ccccc2)c1 (configuration not stated) | 51.28
23 | Cn1ccnc1CN1CCC2(CC1)CN(c1ccccn1)CCO2.O=C(O)C(F)(F)F.O=C(O)C(F)(F)F | -263.3
24 | O=C(c1cc(Cl)ccc1OC1CCN(C2CCCC2)CC1)N1CCCO1 | 51.12
25 | Cc1ccc(-c2cn[nH]c2C2CCCN(c3cc(N)ncn3)C2)cc1 (configuration not stated) | -38.82
26 | COC(=O)[C@@H]1Cc2[nH]cnc2CN1Cc1cc2ccccc2o1 | -36.16
27 | CCNc1ccnc(N2Cc3cnc(CC(C)C)nc3C2)n1 | 74.44
